# Results from publication PMC11006913.
# Changes are numbered by the printed parent chain.
# Columns and labels:
# Assay in all cases: PBM; 200 nM protein, PBS
# Details in all cases: dsDNA, one strand shown
# [1] = molecular target: HOXB4 (Homo sapiens, UniProt P17483 148-234)
# [2] = molecular target: HOXA7 (Homo sapiens, UniProt P31268 116-202)
# [3] = molecular target: HOXB4 (Homo sapiens, UniProt P17483 148-234, V174I)
# [4] = molecular target: HOXA7 (Homo sapiens, UniProt P31268 116-202, W177C)
# HOXA7 (Homo sapiens, UniProt P31268 116-202, W177C), sequence (P31268 116-202 W177C): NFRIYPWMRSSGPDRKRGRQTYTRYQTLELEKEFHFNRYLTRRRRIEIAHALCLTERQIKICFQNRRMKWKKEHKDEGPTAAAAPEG
# [5] = molecular target: HOXA4 (Homo sapiens, UniProt Q00056 201-287, W262R)
# HOXA4 (Homo sapiens, UniProt Q00056 201-287, W262R), sequence (Q00056 201-287 W262R): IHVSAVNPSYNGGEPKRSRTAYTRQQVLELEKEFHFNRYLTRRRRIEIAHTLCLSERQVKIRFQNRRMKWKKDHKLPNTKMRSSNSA
# [6] = molecular target: HOXA4 (Homo sapiens, UniProt Q00056 201-287, R217L)
# HOXA4 (Homo sapiens, UniProt Q00056 201-287, R217L), sequence (Q00056 201-287 R217L): as the sequence (Q00056 201-287 W262R) above, with R17L, R62W counted along it
# [7] = molecular target: HOXA4 (Homo sapiens, UniProt Q00056 201-287)
# HOXA4 (Homo sapiens, UniProt Q00056 201-287), sequence (Q00056 201-287): as the sequence (Q00056 201-287 W262R) above, with R62W counted along it
# [8] = molecular target: HOXA4 (Homo sapiens, UniProt Q00056 201-287, W262F)
# HOXA4 (Homo sapiens, UniProt Q00056 201-287, W262F), sequence (Q00056 201-287 W262F): as the sequence (Q00056 201-287 W262R) above, with R62F counted along it
# [9] = molecular target: HOXB6 (Homo sapiens, UniProt P17509 132-218, K202E)
# HOXB6 (Homo sapiens, UniProt P17509 132-218, K202E), sequence (P17509 132-218 K202E): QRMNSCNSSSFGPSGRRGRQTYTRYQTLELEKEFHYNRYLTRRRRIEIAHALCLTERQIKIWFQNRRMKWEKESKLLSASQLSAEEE
# [10] = molecular target: ALX3 (Homo sapiens, UniProt O95076 139-225, N203Q)
# ALX3 (Homo sapiens, UniProt O95076 139-225, N203Q), sequence (O95076 139-225 N203Q): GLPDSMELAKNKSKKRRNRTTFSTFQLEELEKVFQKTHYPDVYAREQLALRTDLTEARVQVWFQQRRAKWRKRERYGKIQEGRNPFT
# [11] = molecular target: ALX3 (Homo sapiens, UniProt O95076 139-225)
# ALX3 (Homo sapiens, UniProt O95076 139-225), sequence (O95076 139-225): as the sequence (O95076 139-225 N203Q) above, with Q65N counted along it
# [12] = molecular target: ALX3 (Homo sapiens, UniProt O95076 139-225, L168Q)
# ALX3 (Homo sapiens, UniProt O95076 139-225, L168Q), sequence (O95076 139-225 L168Q): as the sequence (O95076 139-225 N203Q) above, with L30Q, Q65N counted along it
# [13] = molecular target: ALX3 (Homo sapiens, UniProt O95076 139-225, L168V)
# ALX3 (Homo sapiens, UniProt O95076 139-225, L168V), sequence (O95076 139-225 L168V): as the sequence (O95076 139-225 N203Q) above, with L30V, Q65N counted along it
# [14] = molecular target: ALX3 (Homo sapiens, UniProt O95076 139-225, N203S)
# ALX3 (Homo sapiens, UniProt O95076 139-225, N203S), sequence (O95076 139-225 N203S): as the sequence (O95076 139-225 N203Q) above, with Q65S counted along it
# [15] = molecular target: HOXB6 (Homo sapiens, UniProt P17509 132-218)
# HOXB6 (Homo sapiens, UniProt P17509 132-218), sequence (P17509 132-218): as the sequence (P17509 132-218 K202E) above, with E71K counted along it
# [16] = molecular target: HOXC9 (Homo sapiens, UniProt P31274 178-260, K195R)
# HOXC9 (Homo sapiens, UniProt P31274 178-260, K195R), sequence (P31274 178-260 K195R): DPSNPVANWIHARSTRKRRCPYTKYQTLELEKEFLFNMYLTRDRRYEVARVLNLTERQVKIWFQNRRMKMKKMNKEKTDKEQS
# [17] = molecular target: HOXC9 (Homo sapiens, UniProt P31274 178-260)
# HOXC9 (Homo sapiens, UniProt P31274 178-260), sequence (P31274 178-260): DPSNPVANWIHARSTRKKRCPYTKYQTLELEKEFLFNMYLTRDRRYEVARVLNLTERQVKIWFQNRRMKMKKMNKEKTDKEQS
# [18] = molecular target: HOXC9 (Homo sapiens, UniProt P31274 178-260, R193K)
# HOXC9 (Homo sapiens, UniProt P31274 178-260, R193K), sequence (P31274 178-260 R193K): as the sequence (P31274 178-260) above, with R16K counted along it
# [19] = molecular target: HOXC9 (Homo sapiens, UniProt P31274 178-260, R222W)
# HOXC9 (Homo sapiens, UniProt P31274 178-260, R222W), sequence (P31274 178-260 R222W): as the sequence (P31274 178-260) above, with R45W counted along it
# [20] = molecular target: T1, PAX4 (Homo sapiens, UniProt O43316 9-242, R200K)
# T1 sequence: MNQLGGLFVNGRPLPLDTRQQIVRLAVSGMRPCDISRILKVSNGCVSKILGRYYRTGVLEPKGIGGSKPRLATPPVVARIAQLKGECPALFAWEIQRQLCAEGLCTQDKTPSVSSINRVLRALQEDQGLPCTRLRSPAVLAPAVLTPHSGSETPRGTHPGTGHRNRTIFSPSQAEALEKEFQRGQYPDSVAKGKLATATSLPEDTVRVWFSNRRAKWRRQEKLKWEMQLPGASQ
# [21] = molecular target: T2, PAX4 (Homo sapiens, UniProt O43316 9-242)
# T2 sequence: T1 sequence with K192R
# [22] = molecular target: ALX1 (Homo sapiens, UniProt Q15699 118-204, L144V)
# ALX1 (Homo sapiens, UniProt Q15699 118-204, L144V), sequence (Q15699 118-204 L144V): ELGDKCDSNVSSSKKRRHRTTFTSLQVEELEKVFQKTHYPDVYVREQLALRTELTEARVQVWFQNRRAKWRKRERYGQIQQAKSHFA
# [23] = molecular target: T3, PAX4 (Homo sapiens, UniProt O43316 9-242, R200Q)
# T3 sequence: T1 sequence with K192Q
# [24] = molecular target: ALX1 (Homo sapiens, UniProt Q15699 118-204, L144R)
# ALX1 (Homo sapiens, UniProt Q15699 118-204, L144R), sequence (Q15699 118-204 L144R): as the sequence (Q15699 118-204 L144V) above, with V27R counted along it
# [25] = molecular target: T4, PAX4 (Homo sapiens, UniProt O43316 9-242, F177V)
# T4 sequence: T1 sequence with F169V, K192R
# [26] = molecular target: T5, PAX4 (Homo sapiens, UniProt O43316 9-242, F177Y)
# T5 sequence: T1 sequence with F169Y, K192R
# [27] = molecular target: T6, PAX4 (Homo sapiens, UniProt O43316 9-242, R227W)
# T6 sequence: T1 sequence with K192R, R219W
# [28] = molecular target: ALX1 (Homo sapiens, UniProt Q15699 118-204)
# ALX1 (Homo sapiens, UniProt Q15699 118-204), sequence (Q15699 118-204): as the sequence (Q15699 118-204 L144V) above, with V27L counted along it
# [29] = molecular target: T7, VENTX (Homo sapiens, UniProt O95231 78-163, Y115F)
# T7 sequence: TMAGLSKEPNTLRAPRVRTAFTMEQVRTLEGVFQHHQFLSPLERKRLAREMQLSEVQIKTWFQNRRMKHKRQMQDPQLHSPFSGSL
# [30] = molecular target: HOXA2 (Homo sapiens, UniProt O43364 129-215, R185T)
# HOXA2 (Homo sapiens, UniProt O43364 129-215, R185T), sequence (O43364 129-215 R185T): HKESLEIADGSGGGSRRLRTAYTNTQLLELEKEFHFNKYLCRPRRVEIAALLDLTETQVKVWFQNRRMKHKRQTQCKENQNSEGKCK
# [31] = molecular target: HOXA2 (Homo sapiens, UniProt O43364 129-215, R185K)
# HOXA2 (Homo sapiens, UniProt O43364 129-215, R185K), sequence (O43364 129-215 R185K): as the sequence (O43364 129-215 R185T) above, with T57K counted along it
# [32] = molecular target: VAX1 (Homo sapiens, UniProt Q5SQQ9 86-172)
# VAX1 (Homo sapiens, UniProt Q5SQQ9 86-172), sequence (Q5SQQ9 86-172): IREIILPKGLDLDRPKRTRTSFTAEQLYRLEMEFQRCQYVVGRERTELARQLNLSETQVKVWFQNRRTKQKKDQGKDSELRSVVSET
# [33] = molecular target: VAX1 (Homo sapiens, UniProt Q5SQQ9 86-172, T142I)
# VAX1 (Homo sapiens, UniProt Q5SQQ9 86-172, T142I), sequence (Q5SQQ9 86-172 T142I): as the sequence (Q5SQQ9 86-172) above, with T57I counted along it
# [34] = molecular target: HOXA2 (Homo sapiens, UniProt O43364 129-215, Y150S)
# HOXA2 (Homo sapiens, UniProt O43364 129-215, Y150S), sequence (O43364 129-215 Y150S): as the sequence (O43364 129-215 R185T) above, with Y22S, T57R counted along it
# [35] = molecular target: HOXA2 (Homo sapiens, UniProt O43364 129-215)
# HOXA2 (Homo sapiens, UniProt O43364 129-215), sequence (O43364 129-215): as the sequence (O43364 129-215 R185T) above, with T57R counted along it
# [36] = molecular target: VAX1 (Homo sapiens, UniProt Q5SQQ9 86-172, K157R)
# VAX1 (Homo sapiens, UniProt Q5SQQ9 86-172, K157R), sequence (Q5SQQ9 86-172 K157R): as the sequence (Q5SQQ9 86-172) above, with K72R counted along it
# HOXB4 (Homo sapiens, UniProt P17483 148-234), sequence (P17483 148-234): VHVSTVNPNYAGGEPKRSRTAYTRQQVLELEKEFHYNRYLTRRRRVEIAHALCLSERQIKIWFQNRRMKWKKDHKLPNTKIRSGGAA
# HOXB4 (Homo sapiens, UniProt P17483 148-234, V174I), sequence (P17483 148-234 V174I): as the sequence (P17483 148-234) above, with V27I counted along it
# HOXA7 (Homo sapiens, UniProt P31268 116-202), sequence (P31268 116-202): as the sequence (P31268 116-202 W177C) above, with C62W counted along it
sequence,measurement,setting,value
GTTCATTA,binding signal,[1],"13 upbm affinity estimate (log intensity, higher = more binding, comparable within an allelic series)"
same,binding signal,[2],"10.2 upbm affinity estimate (log intensity, higher = more binding, comparable within an allelic series)"
same,binding signal,[3],"13.6 upbm affinity estimate (log intensity, higher = more binding, comparable within an allelic series)"
same,binding signal,[4],"8.87 upbm affinity estimate (log intensity, higher = more binding, comparable within an allelic series)"
ATTCATTA,binding signal,[1],"13.1 upbm affinity estimate (log intensity, higher = more binding, comparable within an allelic series)"
same,binding signal,[5],"10.5 upbm affinity estimate (log intensity, higher = more binding, comparable within an allelic series)"
same,binding signal,[6],"12.1 upbm affinity estimate (log intensity, higher = more binding, comparable within an allelic series)"
same,binding signal,[3],"13.7 upbm affinity estimate (log intensity, higher = more binding, comparable within an allelic series)"
same,binding signal,[7],"13.7 upbm affinity estimate (log intensity, higher = more binding, comparable within an allelic series)"
same,binding signal,[8],"11.6 upbm affinity estimate (log intensity, higher = more binding, comparable within an allelic series)"
CCAGGCAG,binding signal,[1],"7.62 upbm affinity estimate (log intensity, higher = more binding, comparable within an allelic series)"
same,binding signal,[5],"9.9 upbm affinity estimate (log intensity, higher = more binding, comparable within an allelic series)"
same,binding signal,[9],"9.02 upbm affinity estimate (log intensity, higher = more binding, comparable within an allelic series)"
same,binding signal,[6],"9.88 upbm affinity estimate (log intensity, higher = more binding, comparable within an allelic series)"
same,binding signal,[3],"7.62 upbm affinity estimate (log intensity, higher = more binding, comparable within an allelic series)"
same,binding signal,[10],"7.78 upbm affinity estimate (log intensity, higher = more binding, comparable within an allelic series)"
same,binding signal,[7],"9.85 upbm affinity estimate (log intensity, higher = more binding, comparable within an allelic series)"
same,binding signal,[11],"7.65 upbm affinity estimate (log intensity, higher = more binding, comparable within an allelic series)"
same,binding signal,[12],"7.7 upbm affinity estimate (log intensity, higher = more binding, comparable within an allelic series)"
same,binding signal,[13],"7.82 upbm affinity estimate (log intensity, higher = more binding, comparable within an allelic series)"
same,binding signal,[8],"9.95 upbm affinity estimate (log intensity, higher = more binding, comparable within an allelic series)"
same,binding signal,[14],"7.76 upbm affinity estimate (log intensity, higher = more binding, comparable within an allelic series)"
same,binding signal,[15],"9.1 upbm affinity estimate (log intensity, higher = more binding, comparable within an allelic series)"
ACCCGTGG,binding signal,[1],"7.52 upbm affinity estimate (log intensity, higher = more binding, comparable within an allelic series)"
same,binding signal,[5],"9.91 upbm affinity estimate (log intensity, higher = more binding, comparable within an allelic series)"
same,binding signal,[6],"9.76 upbm affinity estimate (log intensity, higher = more binding, comparable within an allelic series)"
same,binding signal,[3],"7.53 upbm affinity estimate (log intensity, higher = more binding, comparable within an allelic series)"
same,binding signal,[7],"9.78 upbm affinity estimate (log intensity, higher = more binding, comparable within an allelic series)"
same,binding signal,[8],"9.9 upbm affinity estimate (log intensity, higher = more binding, comparable within an allelic series)"
CGTGGCGC,binding signal,[1],"7.6 upbm affinity estimate (log intensity, higher = more binding, comparable within an allelic series)"
same,binding signal,[16],"9.49 upbm affinity estimate (log intensity, higher = more binding, comparable within an allelic series)"
same,binding signal,[3],"7.68 upbm affinity estimate (log intensity, higher = more binding, comparable within an allelic series)"
same,binding signal,[17],"9.5 upbm affinity estimate (log intensity, higher = more binding, comparable within an allelic series)"
same,binding signal,[18],"9.45 upbm affinity estimate (log intensity, higher = more binding, comparable within an allelic series)"
same,binding signal,[19],"9.81 upbm affinity estimate (log intensity, higher = more binding, comparable within an allelic series)"
GTGGGGGA,binding signal,[1],"7.95 upbm affinity estimate (log intensity, higher = more binding, comparable within an allelic series)"
same,binding signal,[2],"8.47 upbm affinity estimate (log intensity, higher = more binding, comparable within an allelic series)"
same,binding signal,[20],"9.34 upbm affinity estimate (log intensity, higher = more binding, comparable within an allelic series)"
same,binding signal,[21],"9.25 upbm affinity estimate (log intensity, higher = more binding, comparable within an allelic series)"
same,binding signal,[9],"9.05 upbm affinity estimate (log intensity, higher = more binding, comparable within an allelic series)"
same,binding signal,[3],"7.59 upbm affinity estimate (log intensity, higher = more binding, comparable within an allelic series)"
same,binding signal,[22],"6.51 upbm affinity estimate (log intensity, higher = more binding, comparable within an allelic series)"
same,binding signal,[23],"9.37 upbm affinity estimate (log intensity, higher = more binding, comparable within an allelic series)"
same,binding signal,[24],"6.24 upbm affinity estimate (log intensity, higher = more binding, comparable within an allelic series)"
same,binding signal,[25],"9.35 upbm affinity estimate (log intensity, higher = more binding, comparable within an allelic series)"
same,binding signal,[26],"9.43 upbm affinity estimate (log intensity, higher = more binding, comparable within an allelic series)"
same,binding signal,[27],"9.48 upbm affinity estimate (log intensity, higher = more binding, comparable within an allelic series)"
same,binding signal,[4],"8.55 upbm affinity estimate (log intensity, higher = more binding, comparable within an allelic series)"
same,binding signal,[28],"6.29 upbm affinity estimate (log intensity, higher = more binding, comparable within an allelic series)"
same,binding signal,[15],"9.14 upbm affinity estimate (log intensity, higher = more binding, comparable within an allelic series)"
CCTAATGA,binding signal,[1],"13 upbm affinity estimate (log intensity, higher = more binding, comparable within an allelic series)"
same,binding signal,[5],"10.5 upbm affinity estimate (log intensity, higher = more binding, comparable within an allelic series)"
same,binding signal,[29],"11.5 upbm affinity estimate (log intensity, higher = more binding, comparable within an allelic series)"
same,binding signal,[30],"12.7 upbm affinity estimate (log intensity, higher = more binding, comparable within an allelic series)"
same,binding signal,[6],"11.7 upbm affinity estimate (log intensity, higher = more binding, comparable within an allelic series)"
same,binding signal,[3],"13.6 upbm affinity estimate (log intensity, higher = more binding, comparable within an allelic series)"
same,binding signal,[31],"13.4 upbm affinity estimate (log intensity, higher = more binding, comparable within an allelic series)"
same,binding signal,[7],"13.7 upbm affinity estimate (log intensity, higher = more binding, comparable within an allelic series)"
same,binding signal,[32],"13.2 upbm affinity estimate (log intensity, higher = more binding, comparable within an allelic series)"
same,binding signal,[33],"13 upbm affinity estimate (log intensity, higher = more binding, comparable within an allelic series)"
same,binding signal,[34],"10.7 upbm affinity estimate (log intensity, higher = more binding, comparable within an allelic series)"
same,binding signal,[8],"11.6 upbm affinity estimate (log intensity, higher = more binding, comparable within an allelic series)"
same,binding signal,[35],"12.4 upbm affinity estimate (log intensity, higher = more binding, comparable within an allelic series)"
same,binding signal,[36],"13 upbm affinity estimate (log intensity, higher = more binding, comparable within an allelic series)"
